From ChEMBL document CHEMBL2218924, “A broad activity screen in support of a chemogenomic map for kinase signalling research and drug discovery” (Biochem J, 2013) come the findings set out here.

For experiment [1], the target named is Tyrosine-protein kinase Lck (Homo sapiens) (UniProt P06239). The note with it: at 10 µM.
The target is the same in experiment [2]. The conditions noted are these: at 1 µM.
For experiment [3] the target is unchanged. The conditions noted are these: at 10 µM. The source holds these as a separate data set.
The target of experiment [4] is Tyrosine-protein kinase Lyn (Homo sapiens) (UniProt P07948). The note with it: at 1 µM.
For experiment [5] the target is unchanged. The conditions noted are these: at 10 µM.
Experiment [6] addresses Mitogen-activated protein kinase 3 (Homo sapiens) (UniProt P27361). The note with it: at 10 µM.
The target in experiment [7] is Mitogen-activated protein kinase 1 (Homo sapiens) (UniProt P28482). The note with it: at 1 µM.
For experiment [8] the target is unchanged. The note with it: at 10 µM.
The target of experiment [9] is MAP kinase-activated protein kinase 2 (Homo sapiens) (UniProt P49137). The conditions noted are these: at 1 µM.
Experiment [10] deals with Mitogen-activated protein kinase 3 (Homo sapiens) (UniProt P27361). The conditions noted are these: at 1 µM.
Sequence of Mitogen-activated protein kinase 3 (Homo sapiens) (P27361 whole entry): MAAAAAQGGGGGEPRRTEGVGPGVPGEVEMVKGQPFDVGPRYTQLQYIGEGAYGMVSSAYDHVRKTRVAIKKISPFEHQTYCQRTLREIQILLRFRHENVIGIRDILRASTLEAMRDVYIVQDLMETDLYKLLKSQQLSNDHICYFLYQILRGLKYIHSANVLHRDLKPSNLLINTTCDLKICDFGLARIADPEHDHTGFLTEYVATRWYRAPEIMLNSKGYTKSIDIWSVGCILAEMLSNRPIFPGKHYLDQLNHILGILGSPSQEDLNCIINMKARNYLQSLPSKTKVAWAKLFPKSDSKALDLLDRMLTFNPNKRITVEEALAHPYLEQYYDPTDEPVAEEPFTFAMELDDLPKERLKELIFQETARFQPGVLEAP

Sequence of Tyrosine-protein kinase Lyn (Homo sapiens) (P07948 2-512 limits assumed): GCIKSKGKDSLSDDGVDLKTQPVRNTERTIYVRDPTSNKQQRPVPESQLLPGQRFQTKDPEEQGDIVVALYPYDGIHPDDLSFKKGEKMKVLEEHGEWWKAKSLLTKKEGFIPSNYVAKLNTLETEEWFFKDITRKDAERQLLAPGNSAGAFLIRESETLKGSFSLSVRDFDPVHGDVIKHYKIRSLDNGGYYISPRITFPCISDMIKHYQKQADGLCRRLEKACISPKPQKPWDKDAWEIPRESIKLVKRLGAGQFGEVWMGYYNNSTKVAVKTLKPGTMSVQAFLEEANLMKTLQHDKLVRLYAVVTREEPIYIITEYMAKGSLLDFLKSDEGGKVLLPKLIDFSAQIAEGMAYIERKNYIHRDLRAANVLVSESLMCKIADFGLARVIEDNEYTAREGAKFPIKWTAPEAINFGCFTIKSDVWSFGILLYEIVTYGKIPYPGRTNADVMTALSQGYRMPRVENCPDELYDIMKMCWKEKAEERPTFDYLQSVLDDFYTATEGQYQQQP
Sequence of Tyrosine-protein kinase Lck (Homo sapiens) (P06239 2-509 limits assumed): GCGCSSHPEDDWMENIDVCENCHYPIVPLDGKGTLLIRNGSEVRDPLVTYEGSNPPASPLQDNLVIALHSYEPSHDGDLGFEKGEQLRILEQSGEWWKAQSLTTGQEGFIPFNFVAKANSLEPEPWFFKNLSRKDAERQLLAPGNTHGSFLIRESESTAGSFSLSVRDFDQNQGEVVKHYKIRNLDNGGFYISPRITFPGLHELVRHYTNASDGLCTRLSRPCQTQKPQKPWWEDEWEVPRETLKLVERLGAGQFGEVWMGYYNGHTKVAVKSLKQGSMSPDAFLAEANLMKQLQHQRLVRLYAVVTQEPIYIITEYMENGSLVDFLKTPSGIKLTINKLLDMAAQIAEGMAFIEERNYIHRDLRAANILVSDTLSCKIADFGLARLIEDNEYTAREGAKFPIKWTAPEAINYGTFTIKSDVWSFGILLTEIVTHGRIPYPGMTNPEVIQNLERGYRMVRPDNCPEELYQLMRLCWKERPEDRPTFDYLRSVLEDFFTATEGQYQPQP
Sequence of MAP kinase-activated protein kinase 2 (Homo sapiens) (P49137 whole entry, looked up): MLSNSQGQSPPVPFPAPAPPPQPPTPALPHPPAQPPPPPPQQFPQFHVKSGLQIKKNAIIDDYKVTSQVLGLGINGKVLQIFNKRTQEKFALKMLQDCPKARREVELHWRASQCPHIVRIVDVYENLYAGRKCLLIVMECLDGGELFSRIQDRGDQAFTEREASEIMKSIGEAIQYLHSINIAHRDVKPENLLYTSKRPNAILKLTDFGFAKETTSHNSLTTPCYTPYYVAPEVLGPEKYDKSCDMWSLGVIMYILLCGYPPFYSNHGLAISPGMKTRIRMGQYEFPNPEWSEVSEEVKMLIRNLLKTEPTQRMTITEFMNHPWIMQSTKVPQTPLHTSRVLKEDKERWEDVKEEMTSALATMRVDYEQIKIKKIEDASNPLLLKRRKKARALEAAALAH
Sequence of Mitogen-activated protein kinase 1 (Homo sapiens) (P28482 whole entry): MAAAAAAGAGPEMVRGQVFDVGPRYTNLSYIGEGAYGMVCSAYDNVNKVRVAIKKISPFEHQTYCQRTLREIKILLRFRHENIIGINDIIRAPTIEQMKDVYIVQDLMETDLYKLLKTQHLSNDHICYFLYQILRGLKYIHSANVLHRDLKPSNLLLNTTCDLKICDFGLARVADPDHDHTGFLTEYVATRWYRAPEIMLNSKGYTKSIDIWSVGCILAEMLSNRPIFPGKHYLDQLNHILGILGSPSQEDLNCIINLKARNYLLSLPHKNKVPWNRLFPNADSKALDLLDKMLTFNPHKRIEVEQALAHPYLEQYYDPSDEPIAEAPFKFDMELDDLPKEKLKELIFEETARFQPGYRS

Take `COc1cc2ncnc(Nc3cccc(Cl)c3)c2cc1OC`: the residual activity came to 12% in experiment [1]; 49% in experiment [2]; 15% in [3]; 10% in experiment [4]; 1% in experiment [5]; 65% in [6]. Also, the residual activity in [7] stood at 101%; in experiment [8], 80%; in experiment [9], 108%.

`CCN(CC)CCNC(=O)c1c(C)[nH]c(/C=C2\C(=O)Nc3ccc(Cl)cc32)c1C`: the residual activity was 2% in experiment [1]; 6% in experiment [2]; -1% in [3]; 2% in experiment [4]; 3% in experiment [5]; 115% in [6].

Regarding `CSc1nc(-c2ccc(F)cc2)c(-c2ccnc(NC(C)c3ccccc3)c2)[nH]1` (centres undefined), the residual activity in experiment [1] was determined as 62%; in [3] it was 37%; in [4], 52%; in experiment [5], 29%; in experiment [9] it was 79%.

For the molecule `O=c1cc(N2CCNCC2)oc2c(-c3ccccc3)cccc12`, the residual activity was 85% in experiment [1]; 92% in [2]; 88% in [3]; 71% in experiment [5]; 86% in experiment [10]; 87% in experiment [6]. Further, the residual activity turned out to be 101% in [7] and 94% in experiment [9].

`O=C1NC(=O)c2c1c1c3ccccc3[nH]c1n1cncc21`: the residual activity turned out to be 49% in experiment [1]; 72% in [2]; 47% in experiment [3]; 57% in [4]; 19% in experiment [5]; 86% in experiment [10]. In addition, the residual activity in experiment [6] is 90%; in [8], 98%; in [9], 79%.

With `O=C1Nc2ccccc2/C1=C\c1c(Cl)[nH]c2ccccc12`, the residual activity is 48% in [1], 55% in experiment [3], 62% in experiment [5] and 121% in experiment [7].

With `O=C1NC(=O)C(c2c[nH]c3ccccc23)=C1c1c[nH]c2ccccc12`, the residual activity was found to be 37% in experiment [1]; 41% in experiment [3]; 82% in [4]; 32% in [5]; 61% in [6]; 98% in experiment [9].

`COc1ccc2c(c1)c(C1=C(c3c[nH]c4ccccc34)C(=O)NC1=O)cn2CCCN(C)C`: the residual activity is 25% in experiment [1]; 65% in experiment [2]; 27% in [3]; 63% in experiment [4]; 13% in experiment [5]; 104% in experiment [10]. In addition, the residual activity in experiment [6] turned out to be 82%; in [7], 114%.

With `COc1ccc(CNC(=O)Nc2ncc([N+](=O)[O-])s2)cc1`, the residual activity came out at 37% in experiment [1]; 6% in [2]; 9% in [3]; 120% in [7]; 101% in experiment [8].

Turning to `Nc1ncnc2c1c(-c1ccc(Oc3ccccc3)cc1)cn2C1CCCC1`, the residual activity in [1] was -1%; in [2], -3%; in experiment [3] it was 2%; in experiment [4] it was 0%; in experiment [5], 1%; in experiment [10], 76%. The residual activity in [6] turned out to be 66%; in experiment [7], 106%; in [8], 93%; in experiment [9], 82%.

Consider `O=C(CCCc1ccc(-c2ccccc2F)cc1)Nc1ccc(O)cc1`, for which the residual activity in experiment [1] is 58%; in experiment [2], 99%; in experiment [3] it was 88%; in [4], 97%; in experiment [5], 85%; in [10], 100%. For the same molecule, the residual activity in experiment [6] stood at 88%; in experiment [7] it was 106%; in experiment [8], 92%; in experiment [9] it was 95%.

Regarding `Nc1nc(Nc2ccc(S(N)(=O)=O)cc2)nn1C(=O)c1c(F)cccc1F`, the residual activity in [1] was 29%; in experiment [2] it was 66%; in [3], 18%; in [4] it was 40%; in experiment [5], 11%; in experiment [10] it was 102%.

For `c1ccc(-c2cnc(Nc3ccc(OCCN4CCCC4)cc3)s2)cc1`, the residual activity amounted to 19% in experiment [1]; 36% in [2]; 5% in [3]; 29% in experiment [4]; 4% in [5].

With `O=C(NC(NC(=S)Nc1ccc(F)c([N+](=O)[O-])c1)C(Cl)(Cl)Cl)C(c1ccccc1)c1ccccc1` (centres undefined), the residual activity in experiment [1] was found to be 55%; in [2], 86%; in experiment [3], 74%; in [4], 89%; in experiment [5] it was 66%; in experiment [10], 82%. Further, the residual activity is 82% in [6] and 90% in [9].

For `COc1ccc(-c2cnc3c(-c4ccsc4)cnn3c2)cc1`, the residual activity in [1] stood at 123%; in experiment [2] it was 93%; in [3] it was 91%; in [4] it was 98%; in experiment [5], 95%; in experiment [10], 84%. In addition, the residual activity in [6] and in experiment [9] was 91% in each case.

Regarding `NCCNc1ncc(C(N)=O)c(Nc2cccc(C(F)(F)F)c2)n1`, the residual activity in experiment [1] amounted to 37%; in experiment [2], 82%; in [3], 29%; in experiment [4] it was 27%; in experiment [5] it was 3%; in [10] it was 72%. In addition, the figures for the residual activity in experiment [6] and in experiment [8] were 40% and 43%, respectively.

`O=C(c1ccccc1)c1ccc(N2CCOCC2)cc1O`: the residual activity was determined as 94% in [1]; 96% in [2]; 78% in [3]; 85% in experiment [4]; 72% in [5]; 90% in experiment [10]. In addition, the results for the residual activity in experiment [6] and in experiment [9] were 89% and 73%, respectively.

Regarding `CCCC(=O)Oc1ccc2[nH]c(C(=O)c3cc4ccccc4[nH]3)cc2c1`, the residual activity in experiment [1] amounted to 73%; in experiment [2], 80%; in experiment [3], 76%; in experiment [4] it was 61%; in experiment [5], 31%; in experiment [10], 77%. In addition, the residual activity is 80% in experiment [6], 100% in [7], 104% in experiment [8] and 75% in [9].

For `O=C(O)/C=C/c1cc(Br)c(Br)c(Br)c1Br`, the residual activity was 95% in [1]; 80% in experiment [3]; 70% in experiment [4]; 63% in experiment [5]; 106% in experiment [10]; 104% in experiment [6]. The residual activity in experiment [9] came to 93%.

Consider `CC(C)c1nn(-c2c(Cl)cccc2Cl)c2nc(Cc3ccc(OCCO)cc3)[nH]c(=O)c12`, for which the residual activity in [1] was determined as 85%; in [3], 88%; in experiment [4], 81%; in experiment [5] it was 36%; in [10], 94%; in [6], 73%. Moreover, the residual activity stood at 89% in experiment [8] and 80% in [9].

With `O=C(c1cc2cc(O)ccc2[nH]1)c1cc2cc(O)ccc2[nH]1`, the residual activity in experiment [1] is 2%; in [2], 22%; in experiment [3], 7%; in experiment [4], 6%; in [5] it was -1%; in experiment [10], 82%. Moreover, the residual activity in experiment [6] and in experiment [9] was 64% throughout.

As to `CCCCc1c(-c2ccc(O)cc2)[nH]c2nccnc12`, the residual activity amounted to 50% in experiment [1]; 63% in experiment [2]; 59% in experiment [3]; 96% in experiment [10]; 73% in experiment [6]; 98% in experiment [9].

For `COc1cc2nccc(Oc3ccc(NC(=O)Nc4cc(C)on4)c(Cl)c3)c2cc1OC`, the residual activity in experiment [1] was 1%; in [2], -2%; in experiment [3], 1%; in experiment [4] it was -1%; in experiment [5], 2%; in experiment [7], 103%. Moreover, the residual activity in [8] was 104%.

On to `Nc1ncnc2[nH]nc(Nc3ccc(F)cc3)c12`, for which the residual activity in experiment [1] worked out at 14%; in experiment [2], 31%; in experiment [3] it was 19%; in experiment [4] it was 19%; in [5], 3%; in experiment [10], 90%. In addition, the residual activity was 43% in experiment [6], 101% in experiment [7], 67% in experiment [8] and 75% in [9].

As for `O=c1cc(N2CCOCC2)oc2c1ccc1ccccc12`, the residual activity in [1] worked out at 101%; in experiment [2], 89%; in [3], 88%; in experiment [4] it was 103%; in [5] it was 90%; in experiment [10], 101%. Besides, the residual activity in [6] stood at 80%; in [7] it was 103%; in experiment [8], 106%; in experiment [9] it was 100%.
